In PubChem BioAssay AID1159580 (chemical genetic matrix, 2015):
In all, about 5,500 compounds went through this assay and about 2,000 (36%) were called active. Another 18% or so got no clear call; they are omitted. No stated cut-off is given here; in the data, active means normalized growth mostly below about 0.91 (no sharp cut-off); inconclusive means no clear call, values can overlap the other calls; inactive means mostly above about 0.92. This is one part of the list.

Experiment: chemical genetic growth profiling, strain panel (AID 1159580);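 further: tested at 20 µM; growth read once vehicle control cultures reached saturation at 30 °C; 1 = growth at the plate median or of vehicle wells; lower values mean less growth of the strain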
Settings: S. cerevisiae deletion strains, growth OD
[1] = locus YDR150W, strain NUM1, active compounds read low
[2] = locus YGR078C, strain PAC10, active compounds read low
[3] = locus YJR075W, strain HOC1, active compounds read low
[4] = locus YMR263W, strain SAP30, active compounds read low

Measured: normalized growth

OC[C@H]1O[C@@H](n2cnc3c(NCCc4ccccc4)ncnc32)C(O)[C@H]1O (some centres undefined)
inactive: locus YAL040C, strain CLN3, active compounds read low 0.979 | locus YCL061C, strain MRC1 (second series), active compounds read low 0.999 | [1] 0.993 | locus YDR363W, strain ESC2, active compounds read low 0.954 | locus YER002W, strain NOP16, active compounds read low 1.02 | [2] 0.996 | [3] 0.993 | [4] 0.998 | locus YMR307W, strain GAS1, active compounds read low 0.997 | locus YNL128W, strain TEP1, active compounds read low 0.989 | locus YNL175C, strain NOP13, active compounds read low 0.991 | locus YNL197C, strain WHI3, active compounds read low 0.991 | locus YNL224C, strain SQS1, active compounds read low 1.01 | locus YOR083W, strain WHI5 (second series), active compounds read low 0.997

Cc1cc(C)c(I)c(C)c1
inactive: locus YAL013W, strain DEP1, active compounds read low 1 | locus YBR229C, strain ROT2, active compounds read low 1.02 | locus YDL101C, strain DUN1, active compounds read low 0.987 | [1] 0.984 | locus YEL061C, strain CIN8, active compounds read low 1.05 | [2] 0.995 | locus YHR030C, strain SLT2, active compounds read low 1.12 | locus YHR087W, strain rtc3, active compounds read low 1.09 | locus YJR043C, strain POL32, active compounds read low 1.01 | [3] 1.02 | locus YKL190W, strain CNB1, active compounds read low 0.99 | locus YLR039C, strain RIC1, active compounds read low 1.05 | locus YLR058C, strain SHM2 (second series), active compounds read low 1.02 | locus YLR085C, strain ARP6, active compounds read low 1.01 | locus YLR262C, strain YPT6, active compounds read low 1.05 | locus YML094W, strain GIM5, active compounds read low 1.02 | locus YMR219W, strain ESC1, active compounds read low 1.01 | [4] 1.02 | locus YNL153C, strain GIM3, active compounds read low 0.999 | locus YNL298W, strain CLA4 (second series), active compounds read low 1.04 | locus YNL322C, strain KRE1, active compounds read low 1 | locus YNR030W, strain Alg12, active compounds read low 1.03 | locus YPL055C, strain LGE1, active compounds read low 1.02 | locus YPL241C, strain CIN2, active compounds read low 1.02 | locus YPR135W, strain CTF4, active compounds read low 0.963
